Molecules are shown by their SMILES. Compounds without any hit were thinned out: in the full panel of roughly 83,000, 20% have a hit.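 Growth was measured after 48 h exposure to one concentration of compound in 96-well plates. Values under 10 count as active.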 Unmarked numbers belong to inactive results. Active and inactive are the calls of the source.

The subject of this test is MDA-MB-468 breast. As to the kind of experiment: NCI-60 one-dose screen, 48 h (100 = growth as untreated, 0 = no growth, -100 = all killed). Particulars: 10 µM unless noted.
For the compound `COc1cccc(CNCCN2C(=O)c3ccc4c5c(ccc(c35)C2=O)C(=O)N(CCNCc2cccc(OC)c2)C4=O)c1`, the growth was 89.9%. On to `CN(CCCCN(C[C@H]1Cc2ncccc2CN1)[C@H]1CCCc2cccnc21)C1CCC(F)(F)CC1`, for which the growth was 95.3%. The result for `COc1ccc(-n2c(-c3ccc(NC(=O)CCCl)cc3)nnc2-c2cc(OC)c(OC)c(OC)c2)cc1` reads -11.1% (active); that for `Cc1cccc(CO)c1`, 107%.

For `O=C(Nc1ccc(Cl)cc1)c1cc2c(cc1O)[nH]c1ccccc12`, the growth is -17.6% (active). The result for `CCCCCCCCCCCCCC[N+](C)(C)CCCCCCCCCCCCCC` reads 21.4%; that for `CN(C)CCNc1cc(-c2ccccc2)nc2ccccc12`, -33.3% (active).

`CNC(=O)c1cc(COc2nnc(Nc3ccc(Cl)cc3)c3ccoc23)ccn1`: the growth is 65%. As to `CCOC(=O)c1c(Nc2ccccc2)nn2c(N)c(C#N)c(-c3ccccc3)nc12`, the growth is 62.4%. The result for `COc1cc(NCCCN=C(N)NC(N)=NC(C)C)c2ncccc2c1` reads -34.2% (active); that for `COc1ccc(Nc2nc(N)nc3c2CCc2occc2-3)cc1`, 101%; that for `COC1=C(C)C(=O)c2c(c(CCCl)c3n2CCC3O)C1=O` (stereo not given), 91.5%.

Take `COc1ccc(OC)c(/C=C/[C@H]2O[C@@H](C)[C@H](O)[C@@H]2O)c1`: the growth was 114%. For the compound `O=C(CCl)NCCNc1nccc(Nc2ccc(S(=O)(=O)Nc3ccccn3)cc2)n1`, the growth is 21.1%. For `Cc1nc(N)sc1-c1csc(Nc2ccc(C(F)(F)F)cc2)n1` the value was -28.9% (active). The result for `[O-][n+]1c(Cl)cc(Cl)c2ccccc21` reads 123%; that for `COc1cc(/C=C/C(=O)/C=C/c2ccc(-n3ccnc3)cc2)ccc1O`, 37.8%; that for `O=C1c2ccccc2CN1c1ccccc1`, 101%.

On to `CC(Br)c1nc2ccccc2cc1C(N)=O` (stereo not given), for which the growth was 105%. The result for `OC(c1ccccc1)(c1ccccc1)c1ccccc1-c1ccccc1` reads 69.1%; that for `Nc1nc(-c2ccccc2Br)nn1-c1nc2ccccc2s1`, 103%. As for `CCOC(=O)NCCc1ccccc1`, the growth was 112%. For `CC(C)(C)c1cc(C(=O)Nc2ccc(C(=O)NCCN)cc2)cc(C(C)(C)C)c1` the value was -39.5% (active); for `CCOC(=O)c1cnn(-c2nc(-c3ccc(F)cc3)c(C#N)c(N3CCOCC3)n2)c1N`, 92.6%; for `COc1cc(C2CC(c3ccc(Cl)cc3)=NN2C=O)ccc1OS(=O)(=O)c1ccc(C)cc1` (stereo not given), 60.6%. For the compound `CCCCCC[n+]1ccc(SCC(=O)n2ccc3ccccc32)c2ccccc21`, the growth is 4.72% (active). As to `CCCCCCCCCCC[C@@H](C[C@H]1OC(=O)[C@H]1CCCCCC)OC(=O)[C@@H](CC(C)C)NC=O`, the growth was 101%.

Regarding `O=NN(CCCl)C(=O)Nc1ccc(NC(=O)N(CCCl)N=O)cc1`, the growth is 96.4%. In the case of `CC(C)c1ccc(C(=O)Nc2sc3c(c2C#N)CCC(=O)C3)cc1`, the growth is -45.7% (active).

Turning to `CC(C)(O)CC(=O)NCCn1ccc2ncnc(Nc3ccc(Oc4cccc(C(F)(F)F)c4)c(Cl)c3)c21`, the growth is -43.8% (active).

For the compound `C[C@@H]1NC(=O)[C@H](Cc2ccccc2)N(Cc2cccnc2)C1=O`, the growth is 108%.

For the compound `CCC(=O)OC1=CN2C(=NC(c3ccc(N)cc3)=CC2c2cc(OC)c(OC)c(OC)c2)S1` (stereo not given), the growth was 25.5%. On to `O=C1COCCN1c1ccc(Nc2nc(Cl)nc(OCc3cn(Cc4ccccc4)nn3)n2)cc1`, for which the growth was 62.1%.

Regarding `COc1ccc2c(c1)c(-c1nc(-c3cn(C)c4ncccc34)cs1)cn2CCO`, the growth was -16.8% (active). For `NS(=O)(=O)c1ccc(CCN2C(=O)C=CC2=O)cc1` the value was 103%; for `N#Cc1c(-c2ccc(C(F)(F)F)cc2)c(F)c(NCCC2CCC(O)C2)n2c1nc1ccccc12` (stereo not given), 64.2%; for `COc1ccc2c(c1)c(-c1nonc1-c1cn(C)c3ccc(OC)cc13)cn2C`, 29%. For `Cc1cc(C(C)(C)C)ccc1S` the value was 104%. Regarding `Cc1c2cnccc2c(C)c2c1c1cc(O)ccc1n2C(C)C`, the growth was 24.3%. For `CCCOc1ccc(-c2nc(-c3ccc(N)cc3)cs2)cc1` the value was 110%.

The values above are taken from PubChem BioAssay (NCI).
